mIDH1 inhibitor – qHTS for Inhibitors of mutant isocitrate dehydrogenase 1 (IDH1): qHTS; IDH1-R132H enzyme, NADPH consumption, diaphorase/resazurin fluorescence; Isocitrate dehydrogenase [NADP] cytoplasmic (Homo sapiens), O75874; AID 602179, 2012; 0.093% of 390,000 active; Potency, µM (titrated, usually from 76.6 µM), for inactives: at the top dose activity change, negative = inhibition, actives largely listed as inhibitors; note: potency is the fitted concentration of half-maximal effect; % is set by controls: 0 for no effect and ±100 for the full control effect; nearly all actives have a fitted effect of over 65% in size
Target sequence (O75874 whole entry R132H, stated change not applied): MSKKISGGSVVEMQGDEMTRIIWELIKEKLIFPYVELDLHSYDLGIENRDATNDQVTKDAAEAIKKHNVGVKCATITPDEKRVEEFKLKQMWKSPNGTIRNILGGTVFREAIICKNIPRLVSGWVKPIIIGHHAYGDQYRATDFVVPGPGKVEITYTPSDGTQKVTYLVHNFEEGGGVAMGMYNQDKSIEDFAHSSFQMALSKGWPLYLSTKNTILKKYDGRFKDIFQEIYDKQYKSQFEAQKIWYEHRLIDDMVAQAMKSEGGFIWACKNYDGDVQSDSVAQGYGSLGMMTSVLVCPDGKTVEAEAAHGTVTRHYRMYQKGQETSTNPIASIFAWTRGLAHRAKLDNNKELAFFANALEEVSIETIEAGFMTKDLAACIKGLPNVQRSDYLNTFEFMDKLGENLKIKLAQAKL
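IDH1-R132H (0.5 ug/mL) preincubated 30 min with compound, then NADPH (0.016 mM) and alpha-KG (2 mM) added; 80 min at RT, pH 7.5. Remaining NADPH coupled via diaphorase/resazurin to fluorescence (540/590 nm); concentration-response curves normalized to no-enzyme control.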
ATXN2 expr inh – Primary qHTS for Inhibitors of ATXN expression | 0.72% of 360,000 active | Potency, µM (series often up to 57 µM), for the others: at the top dose activity change, negative = inhibition, usual class: inhibitors | HEK-293 ATXN2-luciferase reporter, luminescence, 24 h | AID 1745845, 2022; note: potency is the fitted concentration of half-maximal effect; % is set by controls: 0 for no effect and ±100 for the full control effect; nearly all actives have a fitted effect of over 55% in size
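ATXN2-luciferase reporter cells (luciferase flanked by upstream and downstream ATXN2 gene portions) were treated 24 h at 37 °C with compounds at up to 57 uM. SteadyGlo luminescence gave expression; GF-AFC fluorescence gave viability.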
ATXN viability – Viability Counterscreen for Primary qHTS for Inhibitors of ATXN expression | AID 651635, 2014 | Potency, µM (doses to about 56.7 µM), most hits filed as cytotoxic | 0.49% of 400,000 active | S2 cells (HEK-293 line with an ATXN2-luciferase reporter) viability, CellTiter-Fluor protease fluorescence, 24 h; note: potency is the fitted concentration of half-maximal effect; nearly all actives have a fitted effect of over 40% in size
TGFb inhibitor – qHTS for Inhibitors of TGF-b. 1.2% of 410,000 active. HepG2 CAGA-GFP TGF-b/SMAD3 reporter, GFP fluorescence, 18 h; TGF-beta stimulated, 500 pg/mL final. AID 588855, 2011. Potency, µM (series often up to 46.1 µM), for the others: top-dose activity, negative = inhibition, hits mostly inhibitors; note: potency is the fitted concentration of half-maximal effect; % is set by controls: 0 for no effect and ±100 for the full control effect; nearly all actives have a fitted effect of over 65% in size
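Cell-based qHTS in HEPG2 carrying a CAGA-GFP Smad reporter; compounds added before 500 pg/mL final TGF-beta, 18 h incubation at 37 degrees C, GFP fluorescence quantified per cell by imaging cytometry.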
HepG2 tox – qHTS for Inhibitors of TGF-b: Cytotox Counterscreen | Potency, µM (doses to about 46.1 µM), for inactives: at the highest dose activity change, negative = cytotoxicity, most hits filed as cytotoxic | HepG2 CAGA-GFP viability, ATP luminescence, 18 h | 0.76% of 410,000 active; note: potency is the fitted concentration of half-maximal effect
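CellTiter-Glo luminescence gave cytotoxicity after 18 hours at 37 degrees C. The cells were HepG2 CAGA-GFP in 1% FBS DMEM, stimulated with 500 pg/mL TGF-beta after compound addition. %Activity was normalised to no-cell wells (complete cell-killing) and DMSO (no toxicity), and curves were fitted and classified.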
LDHA block – qHTS assay for inhibitors of human lactate dehydrogenase | L-lactate dehydrogenase A chain (Homo sapiens), P00338 | purified LDHA, NADH/diaphorase-resazurin fluorescence; active compounds read low | activity change, % (values are at about 110 or 230 µM) | 0.15% of 480,000 active | AID 1347041, 2019; in the data active = activity change below about -30%; inconclusive = mostly about -25% to -30%;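 note: plate controls were DMSO wells for no effect and wells without enzyme for full effect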
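LDH5 2 nM; NADH 0.06 mM, pyruvate 0.2 mM; 200 mM Tris pH 7.4, EDTA, Tween-20; 5 min RT. Detection: diaphorase 0.133 mg/mL + resazurin 37 µM, fluorescence ex540/em590 at 0 and 20 min; normalized to enzyme-free and DMSO wells.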
* = called active by the depositor; i = inactive; ? = inconclusive; / = no result shown. Most compounds without a hit are left out; they make up all but 2.2% or so of the library. Unless noted, calls come from the whole dose curve; as a rule, active = well fitted curve in the direction sought with a large enough effect; inconclusive = small, poorly fitted or top-dose-only effect, or another doubt; inactive = no such curve, though single readings can be large; an effect the other way counts as inactive or inconclusive.

SMILES	mIDH1 inhibitor	ATXN2 expr inh	ATXN viability	TGFb inhibitor	HepG2 tox	LDHA block
Cc1noc(C)c1-c1ccc(C(=O)NC2CCCCC2)c2occc12	/	25%	i	14%	-38%	-3
CN(C)CC1CCC/C(=C\c2ccc(OC(=O)/C=C/c3ccc(Cl)c(Cl)c3)cc2)C1=O (centres undefined)	8%	-12%	?	0%	-17%	5
CCc1ccccc1NC(=O)c1nc2ccccc2nc1N1CCOCC1	/	/	/	/	/	-3
NC(Cc1ccccc1)c1csc(Nc2ccc(C(F)(F)F)cn2)n1 (centres undefined)	/	?	i	?	-84%	-3
COc1cc(C#Cc2c(-c3cncn3C)n(C)c3ccc(-c4cnc(N5CCOCC5)nc4)cc23)cc(OC)c1	-13%	?	i	-19%	-16%	-2
COc1ccccc1Nc1c2c(nc3ccccc13)CCC2	0%	?	?	18µM*	-27%	4
CC(C)(C)c1ccc(C(=O)NCCc2csc(-c3ccc(Cl)cc3)n2)cc1	15%	-12%	i	13µM*	-18%	4
C/C=C1\COC(C(=O)NCCOCCO)(C(F)(F)F)C=C1C=C1CCCCC1 (centres undefined)	/	/	/	13µM*	-57%	/
CCOC(=O)/C=C/S(=O)(=O)c1ccc(NC(C)=O)cc1	1%	?	?	?	2µM*	-1
Cc1cc(C)c(CN2CCN(CCCn3cnc(C(=O)Nc4ccc(C)c(C)c4)n3)CC2)c(C)c1	-8%	?	/	?	18µM*	-11
O=C(COc1ccccc1)N(Cc1cccnc1)c1nc2c(F)cccc2s1	20%	/	/	?	-16%	-1
CCC(=O)N1CCc2cc(OC)c(OC)cc2C1COc1ccc(F)cc1 (centres undefined)	8%	/	i	-13%	-21%	-6
Cc1cc(NC(=O)CSc2cn(CCNC(=O)c3ccc(Cl)cc3)c3ccccc23)no1	-6%	0%	19µM*	-6%	-30%	3
CN(C)N=Nc1nc[nH]c1C(N)=O	-11%	?	i	-9%	-16%	-2
CCCCCCC[n+]1ccc(/C=C/c2c[nH]c3ccccc23)c2ccccc21	/	/	/	7.1µM*	13µM*	/
O=C(N/N=C/c1c[nH]c2ccccc12)c1cc(-c2ccc3ccccc3c2)n[nH]1	2%	27%	?	16µM*	-39%	-7
COc1ccc(Sc2nc(-c3ccccn3)ncc2OC)cc1	3%	22µM*	?	-3%	-14%	-2
O=C1c2ccccc2-c2onc3c(N4CCN(CCO)CC4)cc(N4CCN(C(=O)c5ccco5)CC4)c1c23	9%	?	/	13µM*	18µM*	31
COc1ccc(NC(=O)CN2C(=O)COc3ccc(S(=O)(=O)NC4CCCC4)cc32)cc1OC	-1%	6%	i	-32%	-11%	-2
COc1cc([C@@H]2c3cc4c(cc3[C@@H](O[C@@H]3O[C@@H]5CO[C@@H](C)O[C@H]5[C@H](O)[C@H]3O)[C@H]3COC(=O)[C@H]23)OCO4)cc(OC)c1O	6%	1.1µM*	?	8%	-20%	1
Cc1ccc2c(C)c(CCC(=O)NC34CC5CC(CC(C5)C3)C4)c(=O)oc2c1	/	/	/	/	/	12
CCC(C)C(N)C1=NC(C(=O)N[C@@H](CC(C)C)C(=O)N[C@H](CCC(=O)[O-])C(=O)N[C@H](C(=O)N[C@H]2CCCCNC(=O)[C@H](CC(N)=O)NC(=O)[C@@H](CC(=O)[O-])NC(=O)[C@H](Cc3cnc[nH]3)NC(=O)[C@@H](Cc3ccccc3)NC(=O)[C@H]([C@@H](C)CC)NC(=O)[C@@H](CCCN)NC2=O)[C@@H](C)CC)CS1.[Zn+2] (some centres undefined)	32µM*	2%	i	1%	-8%	-20
COc1cccc(-n2c(C)nc3c(cnn3-c3ccc(Cl)cc3)c2=O)c1	6%	5%	i	-5%	20%	-5
CN(C)S(=O)(=O)c1ccc(Cl)c(C(=O)Nc2nnc(C3CC3)s2)c1	/	/	/	/	/	7
O=C(O)c1nn(Cc2ccccc2)c(=O)c2ccccc12	/	/	/	/	/	-32*
SMILES	mIDH1 inhibitor	ATXN2 expr inh	ATXN viability	TGFb inhibitor	HepG2 tox	LDHA block
COc1ccc(CNCc2ccc(OC)c3ccccc23)cc1	1%	-19%	i	16%	-20%	-11
CCOC(=O)c1c(CSc2ccsc2)n(C)c2cc(Br)c(O)c(CN(C)C)c12	-1%	/	i	?	10µM*	2
O=C(C[C@H]1C(=O)N(CCc2ccccc2)C[C@@H]1Cc1ccccc1)Nc1ccccc1	3%	-26%	?	11µM*	-25%	2
COc1cc(-c2nnc(NC(=O)CCS(=O)(=O)c3ccccc3)o2)cc(OC)c1OC	0%	57%	?	11µM*	-40%	2
COc1ccc(C(=O)N2CCN=C2SC)cc1	7%	1%	i	2%	21%	-4
CC(=O)C1=C(C)OC2(O)c3ccccc3C(=O)C12O (centres undefined)	-7%	/	i	-17%	-5%	3
O=C(CN1C(=O)COc2ccc(S(=O)(=O)NC3CCCC3)cc21)Nc1ccc(F)c(Cl)c1	-24%	-3%	?	13µM*	-49%	8
COc1ccc(-c2cc(C(F)(F)F)nc(N)n2)cc1	-3%	30%	i	-5%	2%	-14
CC[C@@]1(C(=O)OC)N[C@H](CN(C)C(=O)Nc2ccc(C(F)(F)F)cc2)[C@@H]2C(=O)N(Cc3ccccc3)C(=O)[C@@H]21	-7%	1%	i	-7%	-2%	2
O=C(C1=C(c2ccccc2)C(=O)c2ccccc2C1=O)c1ccccc1	23%	?	/	5.6µM*	10µM*	45
COC(=O)/C(=C1/Oc2cc(C)oc(=O)c2S1)C(F)(F)F	3%	?	/	5.6µM*	-30%	-2
Cc1ccc(-c2cc3ccccc3[nH]2)c(C)c1	/	/	/	/	/	10
CCc1nc2ccc(C(=O)Nc3ccc4c(c3)OCC(=O)N4)cn2c1N(CC)Cc1cccc(Br)c1	/	?	40µM*	?	-19%	-5
Cc1c(CN(C)C(=O)c2cc(-c3ccccc3)nc3ccc(Br)cc23)cnn1C	-6%	22µM*	?	-26%	-29%	1
COc1ccc(-c2ccc(CN3C(C(C)C)C(=O)N(Cc4cn(Cc5ccco5)nn4)CCS3(=O)=O)cc2)cc1 (centres undefined)	14%	-5%	?	?	-33%	1
CN(c1ccccc1)S(=O)(=O)c1cc(C(=O)Nc2ccccc2N2CCOCC2)ccc1Cl	15%	-22%	i	-17%	-25%	-1
Cc1ccc(S(=O)(=O)N2C3CCCCC3O[C@H]2CC(=O)Oc2ccccc2)cc1 (some centres undefined)	/	/	/	/	/	1
CSc1nnc(NC(=O)c2nc(S(=O)(=O)Cc3ccccc3)ncc2Cl)s1	3%	?	/	?	-157%	-1
COc1ccc(/C=N/n2cnc3c([nH]c4ccc(C)cc43)c2=O)cc1CN1CCCC1	-6%	/	/	?	-60%	-3
COc1cccc(Nc2nnc(SCc3nc4ccccc4s3)s2)c1	0%	35%	i	-46%	-32%	-8
O=S(=O)(NCc1ccccc1Br)c1cccs1	6%	2%	i	9%	-29%	-2
